The text below walks through data of PubChem BioAssay (NCATS).

Test [1] deals with Lysosomal acid glucosylceramidase (Homo sapiens) (UniProt P04062). Kind of test: Glucocerebrosidase-p2 (AID 348; in the data active = potency below about 10 µM; also: potency is read from the fitted curve at half-maximal effect). The following applies: purified GBA, blue fluorogenic substrate, 40 min. In outline:
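Compounds titrated from 0.6 nM upwards against 0.2 nM enzyme in pH 5.9 citric acid/KH2PO4, taurocholate, tween-20; blue fluorogenic substrate 80 uM, 40 min room temperature, stopped and read Ex 365/Em 440 for AC50.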

Test [2] is described as follows: AP1 Signaling Pathway (AID 357).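 Also: ME-180 reporter cells stimulated with EGF at its EC50 level; % is scaled to controls: 0 for no effect and ±100 for the full control effect.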 The settings on record: ME-180 AP-1-bla reporter, EGF-induced, beta-lactamase ratio, 5 h; at 7.69 µM (top of the series) unless noted. In outline: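 In this screen, ME-180 cells in Opti-MEM with 0.5% dialyzed FBS received EC50 EGF and compound titrations for 5 h. AP-1 reporter beta-lactamase was detected via CCF4 ratio, giving AC50 for positive and negative modulators.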

Test [3] addresses Cytochrome P450 1A2 (Homo sapiens) (UniProt P05177). Nature of the test: p450-cyp1a2 (AID 410; calls by dose curve; also: potency is read from the fitted curve at half-maximal effect;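 as to activity change, negative = inhibition: -100% = full effect of reference inhibitor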). The following applies: recombinant CYP1A2, luciferin-ME demethylation, luminescence; series mostly up to 11.4 µM. In outline:
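20nM CYP1A2 with 100uM Luciferin-ME (at Km) in 100mM KPO4; compound preincubated 10 min, NADPH regeneration added, 60 min at room temperature. Luciferin quantified by luminescence after detection reagent; normalized to 57 uM furafylline.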

In test [4] the target is Glucocorticoid receptor (Homo sapiens) (UniProt P04150). Kind of test: GR-GFP Redistribution (AID 450;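 active = compounds whose dose series gives a full or clear partial fitted curve of increased nuclear translocation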; also: potency is read from the fitted curve at half-maximal effect). The settings on record: U2OS GR-GFP nuclear translocation, laser cytometry, 2 h.
Test [5] has the same target. Nature of the test: GR-EFC Redistribution (AID 451; calls by dose curve; also: potency is read from the fitted curve at half-maximal effect). The settings on record: CHO-K1 GR-EFC translocation, beta-gal luminescence, 2 h. In outline:
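CHO-K1 cells stably expressing nuclear-localized β-gal enzyme acceptor and GR fused C-terminally to the enzyme donor fragment; ligand-driven nuclear translocation restores β-gal by complementation. Compounds titrated up to 46 uM final, 2 h at 37 °C; luminescence read.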

In test [6] the target is Mitogen-activated protein kinase 10 (Mus musculus) (UniProt Q61831). Kind of test: JNK3 AlphaScreen Assay (AID 530).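 Also: kinase came from lysate of stimulated human HepG2 cells; signal reports phosphorylation of biotinylated GST-cJun 1-79 at Ser73 with 10 µM ATP; % is scaled to controls: 0 for no effect and ±100 for the full control effect.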 The settings on record: JNK3 lysate, c-Jun phosphorylation; series mostly up to 11.4 µM. In outline: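 Inhibitors reduce antibody binding to phosphorylated biotin-cJun, lowering AlphaScreen luminescence. Lysates from HepG2 cells pre-activated by IL-1beta plus TNF-alpha supplied JNK3; compounds were titrated.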

Test [7] has as its target 3',5'-cyclic-AMP phosphodiesterase 4B (Homo sapiens) (UniProt Q07343). Kind of test: qHTS Assay for Inhibitors of PDE-IV (AID 607; active = well fitted activation curve with a large enough effect in the main read-out, with a control signal flat, not every such curve was filed as active; also: % of control where 0% means no effect). The following applies: HEK293 ACTOne CNG channel cells, membrane potential fluorescence; series mostly up to 22.9 µM. In outline: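 ACTOne HEK293 cells carry a modified cAMP-gated CNG channel and express endogenous PDE4; plated 1000 cells/well, compounds up to 22.9 uM final. Membrane-potential dye fluorescence (ex 535/em 590) was read; parental cells received 10 uM forskolin + 100 uM RO 20-1724.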

Test [8] has as its target Cytochrome P450 2D6 (Homo sapiens) (UniProt P10635). Nature of the test: qHTS Assay for Inhibitors and Substrates of Cytochrome P450 2D6 (AID 891; active = well fitted curve in the direction sought with a large enough effect; an effect the other way counts as inactive or inconclusive; also: nearly all actives have a fitted effect of over 60% in size; also: potency is read from the fitted curve at half-maximal effect;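 as to activity change, negative = inhibition: luciferin methyl ether substrate demethylated by CYP2D6 with NADPH regeneration; % is scaled to controls: 0 for no effect and ±100 for the full control effect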). The following applies: recombinant CYP2D6, luciferin-ME EGE luminescence; series mostly up to 11.4 µM. In outline: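 Human CYP2D6 (5 nM) with 30 uM Luciferin-ME EGE (at Km) in 100 mM KPO4, compound preincubated 10 min, then NADPH regeneration system for 60 min at room temperature. Luciferin read by luminescence; normalized to 1.43 uM quinidine.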

Test [9] addresses Cytochrome P450 2C19 (Homo sapiens) (UniProt P33261). Nature of the test: qHTS Assay for Inhibitors and Substrates of Cytochrome P450 2C19 (AID 899; active = well fitted curve in the direction sought with a large enough effect; an effect the other way counts as inactive or inconclusive; also: nearly all actives have a fitted effect of over 60% in size; also: potency is read from the fitted curve at half-maximal effect). The following applies: recombinant CYP2C19, luciferin-H EGE luminescence; series mostly up to 11.4 µM. In outline: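 NADPH-dependent conversion of Luciferin-H EGE (10uM, at KM) by 5nM enzyme in 50mM KPO4, 60 min at 37C following 10 min compound preincubation. Stopped with luciferin detection buffer; luminescence read after 20 min.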

In test [10] the target is Cytochrome P450 3A4 (Homo sapiens) (UniProt P08684). Kind of test: qHTS Assay for Activators of Cytochrome P450 3A4 (AID 885; active = well fitted curve in the direction sought with a large enough effect; an effect the other way counts as inactive or inconclusive; also: nearly all actives have a fitted effect of over 65% in size). The following applies: recombinant CYP3A4, Luciferin-PPXE luminescence, 60 min; series mostly up to 11.4 µM. In outline:
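20nM CYP3A4 + 25uM Luciferin-PPXE (=KM), 200mM KPO4; cpd 10 min RT; NADPH regen, 60 min RT; stop w/ detection buffer, 20 min; luminescence. Normalized to 57 uM ketoconazole.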

Test [11] is described as follows: Stat Signaling Pathway (AID 446).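 Also: ME-180 cervical cancer cells given 40 pM IL-6 alongside compound; SIE-controlled beta-lactamase reporter measured as 460/530 nm FRET emission ratio; % is scaled to controls: 0 for no effect and ±100 for the full control effect.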 The following applies: ME-180 (cervical carcinoma) SIE beta-lactamase reporter, IL-6 stimulated, 5 h; at 7.69 µM (top of the series) unless noted. In outline:
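ME-180 SIE-bla cells; overnight plating; cpd + IL-6 40 pM, 5 h, 37 C; LiveBLAzer 2.5 h RT; 460/530 nm emission ratio. Normalized to 300 pM IL-6 and 125 nM JAK inhibitor controls.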

Test [12] concerns the target Cytochrome P450 2C9 (Homo sapiens) (UniProt P11712). Kind of test: qHTS Assay for Inhibitors and Substrates of Cytochrome P450 2C9 (AID 883; active = well fitted curve in the direction sought with a large enough effect; an effect the other way counts as inactive or inconclusive; also: potency is read from the fitted curve at half-maximal effect; nearly all actives have a fitted effect of over 60% in size). The following applies: recombinant CYP2C9, luciferin-H luminescence, 60 min; series mostly up to 11.4 µM. In outline:
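A luminogenic readout tracked human CYP2C9 (10nM) converting deoxyluciferin (100uM, at KM) in 25mM KPO4 during 60 min at 37C with regenerated NADPH. Values normalized to 57uM sulphaphenazole as complete inhibition.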

Structures are written as SMILES. A number with no mark means an inactive call. Inconclusive results are not listed. Active and inactive are the calls of the source. Unless noted, calls follow the shape of the dose curve; as a rule, active = well fitted curve in either direction with a large enough effect (not every such curve was filed as active); inconclusive = small, poorly fitted or top-dose-only effect, or another doubt; inactive = flat fitted curve, though single readings scatter.

Glucocorticoid receptor (Homo sapiens), sequence (P04150 whole entry, looked up): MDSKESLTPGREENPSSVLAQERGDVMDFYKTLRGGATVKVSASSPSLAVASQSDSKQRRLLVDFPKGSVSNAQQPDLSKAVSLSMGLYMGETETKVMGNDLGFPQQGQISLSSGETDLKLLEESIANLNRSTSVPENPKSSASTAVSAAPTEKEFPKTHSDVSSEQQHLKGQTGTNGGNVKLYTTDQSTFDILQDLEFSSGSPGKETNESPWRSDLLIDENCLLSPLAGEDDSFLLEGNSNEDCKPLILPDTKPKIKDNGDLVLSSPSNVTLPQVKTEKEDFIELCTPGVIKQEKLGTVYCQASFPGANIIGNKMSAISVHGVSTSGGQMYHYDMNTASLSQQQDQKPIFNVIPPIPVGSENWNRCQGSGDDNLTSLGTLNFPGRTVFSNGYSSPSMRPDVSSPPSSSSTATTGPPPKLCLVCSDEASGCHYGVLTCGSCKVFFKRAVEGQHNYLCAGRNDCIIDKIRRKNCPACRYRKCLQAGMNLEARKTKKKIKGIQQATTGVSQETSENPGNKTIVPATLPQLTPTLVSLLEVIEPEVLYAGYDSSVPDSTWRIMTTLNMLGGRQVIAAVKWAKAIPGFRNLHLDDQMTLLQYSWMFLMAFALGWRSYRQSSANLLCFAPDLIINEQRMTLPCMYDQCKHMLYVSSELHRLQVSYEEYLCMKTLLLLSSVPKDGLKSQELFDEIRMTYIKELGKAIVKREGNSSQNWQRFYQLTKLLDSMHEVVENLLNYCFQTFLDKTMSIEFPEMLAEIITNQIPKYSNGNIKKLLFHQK
Lysosomal acid glucosylceramidase (Homo sapiens), sequence (P04062 whole entry, looked up): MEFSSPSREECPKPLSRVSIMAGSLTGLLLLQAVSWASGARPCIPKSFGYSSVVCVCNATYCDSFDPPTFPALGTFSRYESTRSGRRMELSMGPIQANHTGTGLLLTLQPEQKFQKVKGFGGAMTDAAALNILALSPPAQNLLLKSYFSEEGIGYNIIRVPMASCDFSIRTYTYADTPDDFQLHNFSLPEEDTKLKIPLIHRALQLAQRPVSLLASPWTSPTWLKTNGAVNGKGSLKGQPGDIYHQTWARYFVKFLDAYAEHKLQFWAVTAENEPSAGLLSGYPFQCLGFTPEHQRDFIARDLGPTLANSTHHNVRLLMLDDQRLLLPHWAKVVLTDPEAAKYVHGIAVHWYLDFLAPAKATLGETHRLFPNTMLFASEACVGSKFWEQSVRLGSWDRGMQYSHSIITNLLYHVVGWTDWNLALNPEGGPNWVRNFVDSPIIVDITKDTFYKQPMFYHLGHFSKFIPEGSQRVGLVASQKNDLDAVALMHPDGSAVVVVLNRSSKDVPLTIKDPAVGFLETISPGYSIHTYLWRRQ
3',5'-cyclic-AMP phosphodiesterase 4B (Homo sapiens), sequence (Q07343 whole entry, looked up): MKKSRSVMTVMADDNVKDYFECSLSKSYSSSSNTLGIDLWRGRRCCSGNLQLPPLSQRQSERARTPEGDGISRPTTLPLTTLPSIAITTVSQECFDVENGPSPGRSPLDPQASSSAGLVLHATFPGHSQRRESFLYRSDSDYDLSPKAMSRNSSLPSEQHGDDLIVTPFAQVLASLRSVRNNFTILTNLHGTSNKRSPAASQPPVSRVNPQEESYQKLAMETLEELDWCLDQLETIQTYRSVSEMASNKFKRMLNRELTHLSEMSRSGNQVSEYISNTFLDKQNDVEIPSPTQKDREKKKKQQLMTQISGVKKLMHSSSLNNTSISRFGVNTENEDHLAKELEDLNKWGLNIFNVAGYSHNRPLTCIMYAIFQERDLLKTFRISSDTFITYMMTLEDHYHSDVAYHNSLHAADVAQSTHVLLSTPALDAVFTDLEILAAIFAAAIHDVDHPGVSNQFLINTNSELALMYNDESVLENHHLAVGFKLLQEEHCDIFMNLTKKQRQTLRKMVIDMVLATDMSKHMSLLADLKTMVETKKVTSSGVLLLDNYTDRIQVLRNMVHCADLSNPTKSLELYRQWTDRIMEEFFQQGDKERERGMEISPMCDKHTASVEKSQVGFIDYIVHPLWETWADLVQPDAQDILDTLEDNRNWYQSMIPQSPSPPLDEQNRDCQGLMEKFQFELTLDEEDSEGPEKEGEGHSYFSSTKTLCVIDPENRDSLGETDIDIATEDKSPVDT
Cytochrome P450 2C19 (Homo sapiens), sequence (P33261 whole entry, looked up): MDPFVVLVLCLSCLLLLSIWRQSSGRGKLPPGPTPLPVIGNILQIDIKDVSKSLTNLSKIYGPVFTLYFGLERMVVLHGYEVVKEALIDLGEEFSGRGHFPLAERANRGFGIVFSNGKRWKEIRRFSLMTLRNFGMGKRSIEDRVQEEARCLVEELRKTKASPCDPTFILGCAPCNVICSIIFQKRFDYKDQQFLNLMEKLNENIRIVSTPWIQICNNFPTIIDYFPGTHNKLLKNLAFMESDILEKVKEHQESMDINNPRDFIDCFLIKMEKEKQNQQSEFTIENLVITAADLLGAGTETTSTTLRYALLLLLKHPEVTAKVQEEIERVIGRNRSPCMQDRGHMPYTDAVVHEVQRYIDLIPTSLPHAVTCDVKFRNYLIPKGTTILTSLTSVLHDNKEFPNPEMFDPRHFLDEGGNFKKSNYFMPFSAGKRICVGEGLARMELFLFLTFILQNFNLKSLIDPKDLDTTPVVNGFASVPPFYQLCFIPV
Cytochrome P450 1A2 (Homo sapiens), sequence (P05177 whole entry, looked up): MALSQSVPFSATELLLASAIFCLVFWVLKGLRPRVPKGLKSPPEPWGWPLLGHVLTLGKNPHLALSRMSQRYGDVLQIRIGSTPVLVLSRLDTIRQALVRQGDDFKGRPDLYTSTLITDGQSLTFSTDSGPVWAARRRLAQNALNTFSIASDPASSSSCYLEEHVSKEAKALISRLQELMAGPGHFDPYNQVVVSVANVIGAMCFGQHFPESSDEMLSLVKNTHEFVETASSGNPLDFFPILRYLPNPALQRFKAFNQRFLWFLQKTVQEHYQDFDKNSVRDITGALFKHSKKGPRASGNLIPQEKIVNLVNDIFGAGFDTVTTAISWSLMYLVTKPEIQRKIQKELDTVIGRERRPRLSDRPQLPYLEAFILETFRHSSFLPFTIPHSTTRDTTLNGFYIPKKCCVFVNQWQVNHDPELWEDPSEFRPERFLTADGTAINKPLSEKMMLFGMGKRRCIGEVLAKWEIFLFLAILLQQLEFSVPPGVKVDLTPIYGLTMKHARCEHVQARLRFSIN
Cytochrome P450 2D6 (Homo sapiens), sequence (P10635 whole entry, looked up): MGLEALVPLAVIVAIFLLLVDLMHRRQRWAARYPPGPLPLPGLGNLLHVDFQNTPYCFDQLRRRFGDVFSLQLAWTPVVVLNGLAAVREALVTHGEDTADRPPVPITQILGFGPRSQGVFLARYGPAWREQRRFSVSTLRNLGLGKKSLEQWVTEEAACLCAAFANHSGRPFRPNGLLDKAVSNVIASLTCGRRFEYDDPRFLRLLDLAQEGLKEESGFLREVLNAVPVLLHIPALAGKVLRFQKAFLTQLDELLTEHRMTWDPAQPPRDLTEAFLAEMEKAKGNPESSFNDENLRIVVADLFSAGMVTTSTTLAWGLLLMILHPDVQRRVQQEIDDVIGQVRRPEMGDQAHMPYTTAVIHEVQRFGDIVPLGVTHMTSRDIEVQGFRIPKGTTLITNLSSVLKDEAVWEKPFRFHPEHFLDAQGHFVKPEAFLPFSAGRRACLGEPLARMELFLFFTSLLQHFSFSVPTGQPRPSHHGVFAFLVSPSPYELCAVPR
Cytochrome P450 3A4 (Homo sapiens), sequence (P08684 whole entry, looked up): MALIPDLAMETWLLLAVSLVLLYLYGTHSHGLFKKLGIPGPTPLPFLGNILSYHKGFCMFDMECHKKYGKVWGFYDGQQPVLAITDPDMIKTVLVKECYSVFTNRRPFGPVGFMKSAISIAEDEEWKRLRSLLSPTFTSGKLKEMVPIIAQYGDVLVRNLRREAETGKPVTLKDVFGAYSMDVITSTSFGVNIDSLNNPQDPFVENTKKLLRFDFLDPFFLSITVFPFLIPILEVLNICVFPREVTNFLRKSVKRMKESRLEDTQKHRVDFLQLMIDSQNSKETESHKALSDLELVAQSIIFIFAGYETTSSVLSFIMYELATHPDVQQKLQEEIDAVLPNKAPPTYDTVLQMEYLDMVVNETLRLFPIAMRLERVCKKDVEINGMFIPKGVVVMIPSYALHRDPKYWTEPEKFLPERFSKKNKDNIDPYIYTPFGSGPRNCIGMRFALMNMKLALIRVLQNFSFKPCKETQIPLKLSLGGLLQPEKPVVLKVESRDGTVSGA
Cytochrome P450 2C9 (Homo sapiens), sequence (P11712 whole entry, looked up): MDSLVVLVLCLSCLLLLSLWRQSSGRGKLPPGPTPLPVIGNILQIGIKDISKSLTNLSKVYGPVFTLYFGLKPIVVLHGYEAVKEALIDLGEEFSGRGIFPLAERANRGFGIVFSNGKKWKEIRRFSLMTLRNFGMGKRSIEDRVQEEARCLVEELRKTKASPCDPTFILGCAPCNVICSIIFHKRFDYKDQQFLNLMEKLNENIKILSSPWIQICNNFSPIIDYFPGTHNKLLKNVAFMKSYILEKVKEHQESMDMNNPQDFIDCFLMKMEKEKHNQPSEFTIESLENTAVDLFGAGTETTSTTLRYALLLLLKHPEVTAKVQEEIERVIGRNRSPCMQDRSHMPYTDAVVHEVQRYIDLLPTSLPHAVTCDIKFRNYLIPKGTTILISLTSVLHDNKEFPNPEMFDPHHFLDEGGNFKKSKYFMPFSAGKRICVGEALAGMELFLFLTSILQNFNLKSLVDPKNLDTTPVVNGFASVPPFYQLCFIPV

For the compound `c1ccc(CNCCN2CCNCC2)nc1`, the figures for the Potency in test [1], in [4] and in [5] were greater than 11.4 µM, greater than 46 µM and greater than 9.22 µM, respectively. For the same compound, the activity change, negative = inhibition in [2] was 4.86%. Moreover, the Potency entry in test [3], in [6], in [7], in test [8] and in test [9] was “inactive” each time.
For `O=[N+]([O-])c1cccc(/C=N\Nc2ccc3ccccc3n2)c1O`, the Potency in test [1] was greater than 11.4 µM; in test [3], 0.794 µM (active); in test [4] it was greater than 46 µM; in test [5] it was greater than 9.22 µM; in test [8], 3.16 µM (active). Further, in test [2], the activity change, negative = inhibition is -13.9%. Further, the Potency result in test [6], in [7] and in [10] was “inactive” in each case.
Take `Cc1cc(Cc2cc(C)cc(C(C)(C)C)c2O)c(O)c(Cc2cc(C)cc(C(C)(C)C)c2O)c1`: the Potency was greater than 11.4 µM in [1], greater than 46 µM in test [4], 3.16 µM (active) in [12] and 3.16 µM (active) in test [9]. Moreover, the values for the activity change, negative = inhibition in test [2] and in test [3] were -27.2% and -15.6% [at 2.29 µM], respectively. For the same compound, the activity, negative = inhibition in [11] was 6.72%. Further, the Potency entry in test [6] and in test [7] was “inactive” in each case.
With `Clc1ccc2c(NC3CCC(N4CCCCC4)CC3)ccnc2c1` (stereo not given), the Potency in [1] was greater than 11.4 µM; in test [4], greater than 46 µM; in test [5], greater than 9.22 µM. For the same compound, the results for the activity change, negative = inhibition in test [2] and in [3] were -12.3% and -15.7% [at 2.29 µM], respectively. Moreover, the activity, negative = inhibition in test [11] was 3.71%. In addition, the Potency entry in test [7] and in test [9] was “inactive” throughout.
